Test results from PubChem BioAssay (NCI).
Compounds without any hit were thinned out: in the full panel of roughly 83,000, 20% have a hit.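 For each line, cells grew in 96-well plates with the test compound present at a single concentration for 48 hours.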 Unmarked numbers belong to inactive results. The source made the active and inactive calls.

test system: OVCAR-3 ovarian; assay: NCI-60 one-dose screen, 48 h (100 = growth as untreated, 0 = no growth, -100 = all killed); conditions: 10 µM unless noted
Procedure: Growth inhibition of the OVCAR-3 human tumor cell line is measured as a screen for anti-cancer activity. Cells are grown in 96 well plates and exposed to the test compound for 48 hours. Compounds are tested at a single concentration, which is 10^-5 M for most compounds. The reported endpoint is percent growth (GI% or GIPRCNT), where numbers from 0 - 100% represent growth inhibition, and numbers from -100% - 0 represent cell death. For example, a value of 40 represents 60% growth inhibition. A value of 0 means no net growth occurred over the course of the experiment. A value of -40 indicates 40% of cells at the beginning of the experiment died by the end of the experiment. A value of -100 means all cells are dead at the end of the experiment.
NCI-60 Human Tumor Cell Lines Screen was performed using the standard one-dose NCI protocol, which is described in more detail at https://dtp.cancer.gov/discovery_development/nci-60/default.htm.
Compounds with GIPRCNT values below 10 were considered active. Activity score was based on GIPRCNT using the following formula: […]
Score is 0 for GIPRCNT values of 100 or above, 50 for GIPRCNT values of 0, and 100 for GIPRCNT values of -100.

Question: With COc1ccc(C2CC(c3cccs3)=NN2c2ccc(S(=O)(=O)NC(=O)NCc3cccc(OC)c3)cc2)cc1 (stereo not given) as the compound, how does the growth read?
Answer: The growth was 106%.

Question: Which growth does the source give for O=C(Nc1ccc(I)cc1)c1cccc([N+](=O)[O-])c1O here?
Answer: The growth was 7.89% (active).

Question: Which growth does the source give for O=S(=O)(NCCCNc1cc(-c2cn(-c3ccccc3)nc2-c2cccc(O)c2)ccn1)c1cccc2ccccc12 here?
Answer: The growth was 49.8%.

Question: With CCNCc1ccncc1 as the compound, how does the growth read?
Answer: The growth was 110%.

Question: Which growth does the source give for NC(=O)NNC(=O)c1ccccc1 here?
Answer: The growth was 111%.

Question: How did the growth turn out when Cc1sc2nc(CSc3nnc(-c4ccco4)o3)[nH]c(=O)c2c1C was run?
Answer: Its growth is 108%.

Question: How did the growth turn out when O=C(CCCn1c2c(sc3ccccc32)c(=O)n2nnc(-c3ccccc3)c12)NCCc1cnc[nH]1 was run?
Answer: Its growth is -49.7% (active).

Question: O=[N+]([O-])c1c(S(=O)(=O)O)cc2cc(S(=O)(=O)O)ccc2c1[N+](=O)[O-] was tested. Which growth did it give?
Answer: Its growth is 104%.

Question: How did the growth turn out when COc1cc(NS(C)(=O)=O)ccc1Nc1c2ccc([N+](=O)[O-])cc2nc2c(C)cccc12 was run?
Answer: Its growth is -13% (active).

Question: How did the growth turn out when COc1ccc(OC)c(NC(=O)c2cc(S(=O)(=O)N3CCc4ccccc43)ccc2OC)c1 was run?
Answer: The growth was 112%.

Question: With COc1ccc(/C=C/C(=O)OCC(=O)NNC(=O)c2ccccc2)cc1OC as the compound, how does the growth read?
Answer: The growth was 99.8%.

Question: For O=C(Nc1ccc(OCc2nnc(-c3ccc(Cl)cc3)o2)c(F)c1)Nc1ccc(Cl)c(Cl)c1, which growth is on record?
Answer: Its growth is 25.9%.

Question: How did the growth turn out when NC(=O)c1c(NC(=O)c2ccc3c(c2)OCO3)sc2c1CCC(=O)C2 was run?
Answer: The growth was -47% (active).

Question: Which growth does the source give for COc1ccc(/C=C(\C#N)c2ccc([N+](=O)[O-])cc2)c2ccccc12 here?
Answer: The growth was 62.6%.

Question: With CCN(CC)CCCC(C)N=c1cc(Nc2cc(=NC(C)CCCN(CC)CC)c3cc(OC)ccc3o2)oc2ccc(OC)cc12 (stereo not given) as the compound, how does the growth read?
Answer: The growth was -20.8% (active).

Question: For O=C(Cc1n[nH]c(=O)c2ccccc12)OCc1c(Cl)cccc1Cl, which growth is on record?
Answer: The growth was 84.5%.

Question: How did the growth turn out when CCN(CC)CCSc1c2ccc(Cl)cc2nc2ccc(OC)cc12 was run?
Answer: The growth was 24.5%.

Question: For CC(C)N(Cc1ccc(CN(C(=O)CCl)C(C)C)cc1)C(=O)CCl, which growth is on record?
Answer: Its growth is -76.1% (active).

Question: With Nc1cccc2c1CN(C1CCC(=O)NC1=O)C2=O (stereo not given) as the compound, how does the growth read?
Answer: The growth was 108%.

Question: With c1cc(-c2ccc3c(c2)OCO3)n2nccc2n1 as the compound, how does the growth read?
Answer: The growth was 103%.

Question: For COc1ccc(NC(=S)/N=c2\oc3c(OC)cccc3cc2-c2cc3ccccc3[nH]2)cc1, which growth is on record?
Answer: Its growth is 79.7%.

Question: How did the growth turn out when Cc1cc(C)c(S(=O)(=O)N2CCN(c3cc4c(cc3F)c(=O)c(C(=O)O)cn4C3CC3)CC2)c(C)c1 was run?
Answer: The growth was 91.3%.

Question: With CC(=O)N1Cc2ccccc2C(C)Cc2cc(Cl)ccc21 (stereo not given) as the compound, how does the growth read?
Answer: Its growth is 109%.

Question: OC1CC2c3ccccc3C1c1ccccc12 (stereo not given) was tested. Which growth did it give?
Answer: The growth was 112%.

Question: Cc1cc(-c2ccccc2)c(C)n1Cc1ccc(Cl)cc1 was tested. Which growth did it give?
Answer: Its growth is 27.3%.

Question: COc1ccc(/C=C/C(=O)c2cc(OC)c(OC)c(OC)c2)cc1OCc1cn(Cc2ccc(F)cc2)nn1 was tested. Which growth did it give?
Answer: The growth was 21.7%.

Question: With COc1cccc(NC(=O)Cn2cc3c(=O)oc4ccccc4c3n2)c1 as the compound, how does the growth read?
Answer: Its growth is 99.1%.

Question: How did the growth turn out when CCCCn1c(=O)c(C2CNC(=O)c3ccccc3N2)cc2ccccc21 (stereo not given) was run?
Answer: The growth was 99.7%.

Question: Which growth does the source give for CC(Cc1nnc(SCC(=O)Nc2ccc(I)cc2)n1N)c1ccccc1 (stereo not given) here?
Answer: The growth was 111%.

Question: With Cc1cc(C)c(NC(=O)c2sc3nc4c(cc3c2N)CN(Cc2ccccc2)CC4)c(C)c1 as the compound, how does the growth read?
Answer: Its growth is -3.04% (active).

Question: For COc1ccc(C2SCC(=O)N2NC(=O)c2ccc(NC(=O)c3ccccn3)cc2)cc1OC (stereo not given), which growth is on record?
Answer: The growth was 101%.

Question: Which growth does the source give for O=C1c2ccccc2C(=O)c2c(N=Nc3sc(=O)[nH]c3S)cccc21 here?
Answer: Its growth is 89.1%.

Question: With COC(=O)CCCCCCN=Cc1c(O)c(O)c(C(C)C)c2cc(C)c(-c3c(C)cc4c(C(C)C)c(O)c(O)c(C=NCCCCCCC(=O)OC)c4c3O)c(O)c12 as the compound, how does the growth read?
Answer: The growth was 21.8%.

Question: How did the growth turn out when C=CCc1cc(Cl)cc2c(OC(C)=O)c(C(C)=O)c(-c3ccccc3)nc12 was run?
Answer: Its growth is 107%.

Question: How did the growth turn out when COc1ccc2c(c1)NC(=O)CN2c1nc(NC2CC2)nc2ccccc12 was run?
Answer: Its growth is -19.7% (active).

Question: With COc1cc(CCn2nnc3c(Nc4ccc(N5CCOCC5)cc4)ncnc32)cc(OC)c1 as the compound, how does the growth read?
Answer: Its growth is 92.8%.

Question: With COc1ccc(NC(=O)CSc2nc3ccc(Cl)cc3c(=O)n2-c2ccccc2C(F)(F)F)c(OC)c1OC as the compound, how does the growth read?
Answer: The growth was 82.5%.

Question: How did the growth turn out when CC(Br)C(O)c1cc2c(cc1Br)OCO2 (stereo not given) was run?
Answer: Its growth is 109%.

Question: COc1cc(/C=C/C(=O)c2ccc(NC(=O)CN3CCN(c4cc5c(cc4F)c(=O)c(C(=O)O)cn5C4CC4)CC3)cc2)cc(OC)c1OC was tested. Which growth did it give?
Answer: Its growth is -25.8% (active).

Question: Which growth does the source give for C=CCOc1cccc(/C=C/C(=O)c2sc(Nc3cccnc3)nc2C)c1 here?
Answer: Its growth is 14.9%.
